ERK EGF block: qHTS Assay for Inhibitors of the ERK Signaling Pathway using a Homogeneous Screening Assay; Stimulation with EGF. HEK293-V1b, EGF-stimulated phospho-ERK AlphaScreen. Potency, µM (series often up to 11.5 µM), most hits filed as inhibitors. 130,000 tested, 0.41% active. AID 1454, 2008; active = well fitted inhibition curve with a large enough effect; note: nearly all actives have a fitted effect of over 55% in size
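Concentration-response of compounds against EGF-driven ERK phosphorylation in V1b-expressing HEK293 cells; 30 min preincubation, 5 min EGF, AlphaScreen detection; Normalized to DMSO basal and 25 nM EGF.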
Of the large screens only hits and unclear results are named; the others gave an inactive call. Shown is part of a subset that was picked to be rich in hits.

C[C@@H](NC(=O)c1nc[nH]c1C(=O)N[C@@H](Cc1ccccc1)C(=O)OCc1ccccc1)c1ccccc1	none
CCOc1ccc(C(=O)NC2=NCCS2)cc1	none
C[C@H](NC(=O)c1nc[nH]c1C(=O)N[C@@H](Cc1ccccc1)C(=O)OCc1ccccc1)c1ccccc1	none
CCOc1ccccc1/C=C/C(=O)c1ccc(Cl)cc1	none
O=C(NCc1n[nH]c(=S)n1-c1cccc(C(F)(F)F)c1)c1ccc(S(=O)(=O)N2CCCC2)cc1	none
Cc1ccc(NC(=S)NC(=O)c2ccc(F)cc2)cc1S(=O)(=O)Nc1cccc(Cl)c1	none
Cc1cccc(NC(=O)c2ccc(OC3CSC3)cc2)c1	none
COc1ccccc1NS(=O)(=O)c1ccc(OC)c([N+](=O)[O-])c1	none
COc1ccc(C(=O)N2C(=S)NC(=O)/C2=C\c2ccc(C)cc2)cc1	none
CCOc1ccc(NC2=C(OC)C(=O)c3ccccc3C2=O)cc1	ERK EGF block 12.6µM
O=C(/C=C/c1ccco1)Nc1nc(-c2ccccc2)cs1	ERK EGF block 25µM
COc1ccc(/C=N/Nc2ncnc3sc4c(c23)CCCC4)cc1OC	none
O=C(Nc1ccc(OC(F)(F)F)cc1)c1ccc(-n2cncn2)nc1	none
COc1ccc(NC(=S)c2ccc(N(C)C)cc2)cc1	none
COc1ccc(C2c3c(ncn(CCCO)c3=N)Oc3ccc4ccccc4c32)cc1OC (stereo unspecified)	none
Cc1ccc(C2CC(=O)C=C(Nc3ccc(Cl)cc3)C2)cc1 (stereo unspecified)	none
CCC(C)C1=CC(=Nc2c(C)n(C)n(-c3ccccc3)c2=O)C=C(C(C)CC)C1=O (stereo unspecified)	ERK EGF block 16µM
Cc1cc(C)c(NC(=O)COC(=O)c2cccc3c2C(=O)c2ccccc2C3=O)c(C)c1	none
CC(=O)/C(=N/Nc1ccccc1[N+](=O)[O-])N1CCCc2ccccc21	ERK EGF block 12.6µM
COC(=O)[C@H](CC(C)C)NC(=O)N1CCCCC1	none
COc1cc(/C=C2\SC(=S)N(CCC(=O)Nc3ccccc3)C2=O)cc(OC)c1OC	none
CCc1c(C)nc2ncnn2c1NC1CCCc2ccccc21 (stereo unspecified)	none
CC(C)N1C(=O)S/C(=C/c2ccccc2OCc2ccc(C(=O)O)cc2)C1=O	none
CCCC(CCC)=NNc1ccc(S(=O)(=O)Nc2ccccc2OC)cc1[N+](=O)[O-]	ERK EGF block 14.1µM
O=C(Nc1cccc2ccccc12)N1CCc2ccccc2C1	none
CCOc1ccc2nc(NC(=O)COc3ccc(N(C)S(=O)(=O)c4ccc(C)cc4)cc3)sc2c1	none
Oc1c(CN2CCOCC2)cc2c(c1-c1c(O)c(CN3CCOCC3)cc3c1CCCC3)CCCC2	none
CC(O)CSc1nc2c(c(=O)[nH]c(=O)n2C)n1CC(O)COc1ccccc1 (stereo unspecified)	none
Nc1ccccc1Sc1ccccc1[N+](=O)[O-]	none
Cc1cccc(C)c1NC(=O)c1cccc2c1-c1ccccc1C2=O	none
O=C(NCc1ccc(Cl)cc1)C1CCN(S(=O)(=O)c2ccccc2)CC1	none
O=C1/C(=C/c2ccncc2)N=C2CCCCCN12	none
CC(C)C(=O)NC(=S)Nc1ccccc1N1CCN(C(=O)c2ccccc2)CC1	none
COc1cc(C(=O)NNc2nc3cc4c(cc3s2)OCO4)cc(OC)c1OC	none
Nc1ccccc1SCc1ccccc1	none
Cc1occc1C(=O)O/N=C(\N)c1ccccc1	none
O=[N+]([O-])c1cccc(-c2ccc(C(=S)N3CCOCC3)o2)c1	none
COc1ccc(C(c2nnnn2C2CCCCC2)N2CCN(C)CC2)c(OC)c1 (stereo unspecified)	none
COc1ccccc1C(=O)/C=C/c1ccc(N2CCCCC2)c([N+](=O)[O-])c1	ERK EGF block 15.8µM
CCN(CC)c1ccc(/C=C2/SC(=O)N(C(C)C)C2=O)o1	ERK EGF block 28.2µM
c1cncc(CNc2ncnc3ccc(-c4cccnc4)cc23)c1	none
O=C1c2cccc(Sc3ccccc3)c2C(=O)c2c(Sc3ccccc3)cccc21	ERK EGF block 7.08µM
C/C(=N\Nc1cc(C)nc(NCc2ccccc2)n1)c1cccc([N+](=O)[O-])c1	none
Cn1ncc(Cl)c1C(=O)Nc1nc2ccc(Cl)cc2s1	none
O=C(O)CC(NNC(=O)c1ccccc1)C(=O)Nc1cccc([N+](=O)[O-])c1 (stereo unspecified)	none
Cc1ccc(C)c(OCC(=O)Nc2ccc(S(=O)(=O)N3CCN(C)CC3)cc2)c1	none
COc1ccc(-c2nc(CN3CCN(c4cc(C)nc(C)c4)CC3)c(C)o2)c2ccccc12	none
Cc1cc(NC(=O)c2ccc(Cl)c([N+](=O)[O-])c2)no1	none
CCS(=O)(=O)N1Cc2ccccc2CC1C(=O)OCC(=O)N(C(C)C)C(C)C (stereo unspecified)	none
Cc1cc(N=Nc2ccc(Cl)cc2)cc(CN2CCOCC2)c1O	ERK EGF block 16µM
CC(C)CCN1CCN(Cc2cc(F)ccc2-n2cccn2)CC1CCO (stereo unspecified)	none
Cc1cc(NC(=O)CCC(=O)N(CC(=O)NCC2CCCO2)Cc2ccc(F)cc2)no1 (stereo unspecified)	none
CCc1cccc(Nc2cc(C)nc3ncnn23)c1	none
O=C1C(Cl)=C(N2CCN(c3ccccc3[N+](=O)[O-])CC2)C(=O)c2ccccc21	ERK EGF block 25µM
c1ccc2c(NCC3CCCO3)nc(N3CCCCC3)nc2c1 (stereo unspecified)	none
O=C(NNc1nc2cc3c(cc2s1)OCO3)c1cccc(F)c1	ERK EGF block 17.8µM
COc1cccc(CN(Cc2ccccc2F)S(=O)(=O)c2ccc(S(=O)(=O)NCc3ccccc3)cc2)c1	none
Cc1ccc(CC(NC(=O)c2ccccc2)C(=O)NC(Cc2ccccc2)C(=O)O)cc1 (stereo unspecified)	none
CC1=C(C(=O)OCc2ccccc2)C(c2cccc([N+](=O)[O-])c2)NC(=O)N1CCCCCC(=O)O (stereo unspecified)	none
C(=N\Nc1nc2ccccc2[nH]1)/c1ccccn1	none
C=CCNC(=S)N/N=C/c1ccc(-c2ccc(Br)cc2)o1	none
CCOC(=O)N1CCc2c(sc(NC(=O)CN3CCOCC3)c2C(=O)Nc2ccccc2)C1	ERK EGF block 35µM
CN(C)CCCN(C(=O)COc1ccccc1)c1nc2ccc(Cl)cc2s1	none
COc1ccc(C(=O)N2CCC3(CC2)CCN(c2ccccc2)CC3)cc1	none
Cc1csc2ncnc(N3CCN(C(=O)Nc4ccc(OC(F)(F)F)cc4)CC3)c12	ERK EGF block 28µM
Cc1ccc(-n2c(CSc3nc(C)cc(C)n3)nnc2SCC(=O)Nc2nccs2)cc1	none
CC(OC(=O)c1ccc2c(=O)n3c(nc2c1)CCCCC3)C(N)=O (stereo unspecified)	none
O=[N+]([O-])c1ccc(O)c(Nc2ncnc3ccc(Br)cc23)c1	ERK EGF block 25.1µM
COc1ccc(NC2=C(c3ccc(OC)cc3)C(=O)c3ccccc32)cc1	none
O=C(/C=C/c1ccco1)Nc1nc(-c2ccc(F)c(F)c2)cs1	none
Cc1ccc(Nc2nc3ccccc3nc2Nc2c(C)n(C)n(-c3ccccc3)c2=O)cc1	none
O=C(c1ccc(-c2cccc(Cl)c2)o1)N1CCN(c2ccc([N+](=O)[O-])cc2)CC1	none
CCC(C)Cn1c(C(C)C)nc2ccccc21 (stereo unspecified)	none
CCOc1ccc2[nH]c3c(N4CCC5(CC4)OCCO5)ncnc3c2c1	none
COC1(C)CC2C(CC1OC(=O)c1cc([N+](=O)[O-])cc([N+](=O)[O-])c1)C2(C)C (stereo unspecified)	ERK EGF block 25µM
CC(=O)NC(=S)Nc1ccccc1N1CCN(C(=O)c2ccccc2)CC1	ERK EGF block 31.6µM
O=C(COC(=O)c1cncc(Br)c1)NC1CCCCC1	none
Cc1cc(NC(=O)CCC(=O)N(Cc2cccs2)C(C(=O)NC2CCCC2)c2ccccc2)no1 (stereo unspecified)	none
CC1=CC(=Nc2c(C)n(C)n(-c3ccccc3)c2=O)C=C(C)C1=O	none
O=C(CCn1c2c(c3ccccc31)CCCC2)NNC(=O)c1ccccc1C(=O)O	none
O=C(NCC1CCCO1)c1ccc(COc2ccc(Br)cc2)cc1 (stereo unspecified)	none
